The list is not random: actives were taken first. Their share in the collection is about 3.5%.
GPR151 ag = human GPR151 activation; Q8TDV0; PathHunter beta-arrestin GPR151 cells, luminescence; activation, % at 11.2 µM; 1% of 650,000 active; AID 1508602; in the data active = activation above about 4.9%
TEAD-YAP inh = TEAD-YAP interaction inhibition | inhibition, % at 9.12 µM | 1.4% of 640,000 active | AID 1259422 | HEK-TIYL cells, TEAD-Gal4/YAP UAS-luciferase luminescence; in the data active = inhibition above about 32%
MITF primary = blocks human microphthalmia-associated transcription factor | O75030 | AlphaScreen MITF homodimerization, bead proximity signal | inhibition, % at 2.6 µM | 0.91% of 650,000 active | AID 1259374; in the data active = inhibition above about 50%
FBW7 activator = activators of human E3 ligase FBW7; Q969H0; AlphaScreen FBW7–phospho-cyclin E peptide binding, activator screen; normalized activity (activation), % at 26.1 µM; 0.13% of 650,000 active; AID 1259310; in the data active = normalized activity above about 1.9%;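 also: purified mutant Fbw7 with reduced substrate affinity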
Target sequence (Q969H0 whole entry, looked up): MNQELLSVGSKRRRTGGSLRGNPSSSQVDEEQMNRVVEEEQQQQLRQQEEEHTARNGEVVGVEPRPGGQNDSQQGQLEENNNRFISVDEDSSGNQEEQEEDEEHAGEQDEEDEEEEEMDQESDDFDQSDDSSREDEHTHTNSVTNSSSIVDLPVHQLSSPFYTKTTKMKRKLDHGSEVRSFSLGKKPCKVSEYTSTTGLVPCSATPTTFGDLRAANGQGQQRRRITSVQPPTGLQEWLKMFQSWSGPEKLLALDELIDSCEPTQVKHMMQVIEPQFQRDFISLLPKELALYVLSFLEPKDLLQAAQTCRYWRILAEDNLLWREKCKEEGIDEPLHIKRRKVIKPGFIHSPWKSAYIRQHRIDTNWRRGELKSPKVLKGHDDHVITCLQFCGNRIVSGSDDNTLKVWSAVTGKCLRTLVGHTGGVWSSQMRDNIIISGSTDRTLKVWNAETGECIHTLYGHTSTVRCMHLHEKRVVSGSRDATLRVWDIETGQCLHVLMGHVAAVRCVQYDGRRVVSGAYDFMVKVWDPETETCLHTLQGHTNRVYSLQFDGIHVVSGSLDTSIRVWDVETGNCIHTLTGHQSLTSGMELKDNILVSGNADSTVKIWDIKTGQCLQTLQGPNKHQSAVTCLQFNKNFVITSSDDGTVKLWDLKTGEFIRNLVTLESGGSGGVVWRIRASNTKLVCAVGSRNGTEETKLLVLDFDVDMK
MITF inh conf = human MITF inhibition, confirmation; shares compounds with MITF primary; AlphaScreen MITF homodimerization, biotin/His-MITF beads; inhibition, % at 2.6 µM; 16% of 4,700 active;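 active = inhibition above a cutoff derived from the DMSO control wells, cut at about 28% in these data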;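 also: inhibitors lower the bead chemiluminescence by keeping MITF from dimerizing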
AS interf DR = counter-screen: compounds optically interfering with AlphaScreen. AlphaScreen optical interference counterscreen, cell-free. 6% of 480 active. IC50, µM. AID 1259373. shares compounds with MITF primary; call rule not given here
AS interf ctr = optically interferes with AlphaScreen signal | shares compounds with MITF primary | LysRS AlphaScreen counterscreen, signal interference, triplicate | inhibition, % at 2.6 µM | 7.6% of 4,700 active | AID 1259376;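 active = inhibition above a cutoff derived from the DMSO control wells, cut at about 30% in these data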
Numbers stand for hits; n = inactive; x = no result shown.

SMILES	GPR151 ag	TEAD-YAP inh	MITF primary	FBW7 activator	MITF inh conf	AS interf ctr	others
O=C(CN1CCCCCC1)Nc1c2c(nc3c1CCC3)CCCC2	n	n	58.4	n	n	n
O=C(NNS(=O)(=O)c1ccc(F)cc1)c1ccccn1	n	n	n	n	x	x
N#Cc1c(N)nnc(-c2ccccc2)c1-c1ccccc1	n	n	n	n	x	x
COc1ccc(C(c2ccccn2)N(C)C(=O)C2CCN(C(=O)OCC(C)C)CC2)cc1 (centres undefined)	n	n	n	n	x	x
CC(C)Sc1nc(-c2ccco2)nc2c1c(=O)n(C)c(=O)n2C	n	n	n	n	x	x
O=c1oc(-c2ccccc2)nc2sc(-c3ccccc3)c(Cc3ccccc3)c12	n	n	n	n	x	x
COc1cc(CN(C)CCN(C)C)cc([N+](=O)[O-])c1O	n	n	56.2	n	n	n
O=[N+]([O-])c1ccccc1S(=O)(=O)N1CCN(Cc2cccnc2)CC1	n	n	74	n	n	n
NC(=O)n1c(CCC(=O)O)nc2sc3c(c2c1=O)CCC3	n	n	78	n	73	n	AS interf DR=n
CC(C)Oc1nc(-c2ccccc2Cl)nc2ccccc12	n	n	n	n	x	x
CSc1ccc(-c2cc(=O)c3ccccc3o2)cc1	n	n	n	n	x	x
Cc1ccn2c(-c3csc(Nc4cccc(O)c4)n3)c(C)nc2c1	n	49	n	n	x	x
COc1ccc(COC(=O)C2=C(C)NC3=C(C(=O)CCC3)C2c2ccc(Cl)cc2Cl)cc1 (centres undefined)	n	n	n	n	x	x
O=C(CN1C(=O)c2ccccc2C1=O)NCc1nc(-c2ccc(Cl)cc2)no1	n	n	n	n	x	x
COc1cc(NC(=O)c2cccc(-n3cc(Nc4cnnn4-c4ccccc4)cn3)c2)ccc1N1CCOCC1	n	n	n	n	x	x
Cc1ccc(OCC(=O)N/N=C/c2ccc(C)cc2O)c(C)c1	n	n	n	n	x	x
CC(C)(C)NS(=O)(=O)c1cc(Br)cnc1N	n	n	n	n	x	x
CCOC(=O)CNC(=O)c1ccc(C(C)C)cc1	n	48	n	n	x	x
CCc1ccc(S(=O)(=O)NCCOc2ccc(-c3ccc(OC)cc3)nn2)cc1	n	n	n	n	x	x
COc1ccc(CN2CCC(N3CC(C)OC(C)C3)CC2)cc1 (centres undefined)	n	n	87.0	n	n	n
CCN1CCN(CC(=O)n2c(C)c(C)c3ccccc32)CC1	n	n	73.8	n	n	n
O=C(Nc1ccc2nc3n(c(=O)c2c1)CCCCC3)c1cc([N+](=O)[O-])ccc1F	n	n	n	n	x	x
CCN(CC)C(=S)SCc1c(C)c(C)c(Br)c(C)c1C	n	n	52	n	n	n
CCOc1ccccc1CN1CCN(S(=O)(=O)c2ccc(Cl)cc2)CC1	n	n	61	n	n	n
NNC(=O)C(=O)NNc1ccccn1	n	n	69.5	n	74.2	100.6
SMILES	GPR151 ag	TEAD-YAP inh	MITF primary	FBW7 activator	MITF inh conf	AS interf ctr	others
Cc1cc(C)cc(OCC(=O)Nc2ccccn2)c1	n	n	n	n	x	x
Fc1ccc(CN2CCN(CC3CC4C=CC3C4)CC2)cc1 (centres undefined)	n	n	79	n	n	n
COc1ccc(-c2cccc(C(=O)NCCc3ccc(O)cc3)c2)cn1	n	n	n	n	x	x
CCOC(=O)C1CCCN(Cc2ccc(OC)cc2)C1 (centres undefined)	n	n	51.5	n	n	n
Cc1ccc(C(=O)Nc2cc(C)c(C)cc2O)cc1	n	n	n	n	x	x
C=CCc1cccc(/C=N/NC(=O)c2cccnc2)c1O	n	n	n	n	x	x
CCCN1CCN(c2ncnc3sc(C(=O)Nc4ccccc4C(=O)OC)c(C)c23)CC1	n	n	n	n	x	x
CC(=O)Nc1cccc(-c2csc(NCc3ccccc3)n2)c1	n	n	85	n	n	n
CCN1CCN(S(=O)(=O)/C=C/c2ccccc2)CC1	n	n	74	n	n	n
CCN(C(=O)Cn1ncc2c1-c1cc(C)ccc1OC2)c1cc(OC)ccc1OC	n	n	70	n	n	n
Cc1cc(/C=C2/C=CC(=O)O2)oc1C	n	n	75	n	72	n	AS interf DR=n
COc1ccccc1-c1cnc2[nH]c(=O)n(C3CCCCC3)c2n1	n	n	n	n	x	x
O=C(Nc1ccc(S(=O)(=O)Nc2nccs2)cc1)C(Cl)Cl	n	n	n	n	x	x
CCCCn1c(SCC(=O)Nc2ccccc2OC)nc2ccsc2c1=O	n	n	58	n	n	n
NC(=O)CSc1nnc2c3ccccc3n(CCc3ccccc3)c2n1	n	n	53	n	n	n
CCOC(=O)C1CCCN(Cc2c(F)cccc2Cl)C1 (centres undefined)	n	n	54	n	n	n
CCC(C)(C)c1ccc(C(C)(C)CC)c(NC(=O)c2ccc3ccccc3c2O)c1	n	n	n	n	x	x
O=C(NCc1nc(-c2ccncc2)no1)c1cccs1	n	n	n	n	x	x
COc1ccc(OC)c(CN2CCC(N3CCN(CCO)CC3)CC2)c1	n	n	81	n	n	n
COc1ccc(CNC(=O)CNCC2(N3CCOCC3)CCCCC2)cc1	n	n	55	n	n	n
COc1ccccc1C(=O)N1CCNCC1	n	n	n	n	x	x
CC1=C(C(=O)OCCOC(C)C)C(c2ccc3c(c2)OCO3)NC(=O)N1 (centres undefined)	n	n	n	n	x	x
O=C(O)CCC(NCc1ccco1)C(=O)O (centres undefined)	n	n	62.3	n	55.7	n	AS interf DR=n
CCN1C(=O)S/C(=C\c2ccc(Cl)cc2)C1=O	n	n	n	n	x	x
COc1ccc(CN2CCN(Cc3c[nH]c4ccccc34)CC2)c(OC)c1	n	n	58	n	n	n
SMILES	GPR151 ag	TEAD-YAP inh	MITF primary	FBW7 activator	MITF inh conf	AS interf ctr	others
COc1ccc(CN2CCN(Cc3ccco3)CC2)cc1Br	n	n	72	n	n	n
COc1ccc(/C=C/C(=O)NCCCN2CCC(N(C)C3CCCCC3C)CC2)cc1 (centres undefined)	n	n	n	n	x	x
COC(=O)C1=C(O)/C(=C\c2cc3c(cc2Br)OCO3)N=C1C	n	n	n	n	x	x
CC(C(=O)N1CCCCC1)N(C)CC(=O)Nc1ccc(F)c(F)c1F (centres undefined)	n	n	69	n	n	n
Cc1ccc(N2CCN(C(=O)Nc3ccccc3)CC2)nn1	n	n	n	n	x	x
COCCNCCOCCOc1c(C)cc(C)cc1Cl	n	n	53	n	n	n
COC(=O)C1Sc2[nH]c(=O)sc2C(c2cccc([N+](=O)[O-])c2)C1C(=O)OC (centres undefined)	n	n	n	n	x	x
N#CCCN(CC(=O)c1ccc(Br)cc1)Cc1ccco1	n	n	63	n	n	n
Cc1ccccc1C(=O)N(C)c1cccc([N+](=O)[O-])c1	n	n	n	n	x	x

Assay outcomes deposited in PubChem by The Scripps Research Institute Molecular Screening Center.
